The results in this text go back to PubChem BioAssay.

Values without a mark were called inactive. How the calls were made is not given here.

For this test, the target named is Pantothenate synthetase (Mycobacterium tuberculosis (strain ATCC 25618 / H37Rv)) (UniProt P9WIL5). Put plainly: Coupled enzyme confirmation of inhibitors against recombinant Mtb PanC (AID 375).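 Further: 0% = full reaction with vehicle and 100% = no enzyme background.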 The settings on record: coupled enzyme assay; at 10 µM, active compounds read high.

By inhibition is commonly meant the share of the control response that was lost under treatment.

Chain of Pantothenate synthetase (Mycobacterium tuberculosis (strain ATCC 25618 / H37Rv)) (P9WIL5 whole entry, looked up): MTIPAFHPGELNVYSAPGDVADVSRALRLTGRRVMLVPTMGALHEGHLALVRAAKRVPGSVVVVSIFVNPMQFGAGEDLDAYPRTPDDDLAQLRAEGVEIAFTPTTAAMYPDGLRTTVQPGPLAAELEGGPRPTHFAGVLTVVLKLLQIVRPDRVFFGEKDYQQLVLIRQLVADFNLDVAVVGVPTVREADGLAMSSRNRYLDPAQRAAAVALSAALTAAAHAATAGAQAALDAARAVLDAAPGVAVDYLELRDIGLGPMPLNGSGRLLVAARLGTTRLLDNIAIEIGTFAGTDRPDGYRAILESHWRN

For `COc1cc(CC(=O)NCc2ccc3c(c2)OCO3)cc(OC)c1OC`, the inhibition was 1%.
On to `COc1ccc(C(=O)Nc2nc(C)c(C(=O)N(C)C)s2)cc1OC`, for which the inhibition is 0%.
Next, `O=C(CN1CCCN(S(=O)(=O)c2ccc(F)cc2)CC1)Nc1ccccc1Br`: 5%; `CCOc1ccccc1N(C(=O)c1ccco1)C(C(=O)NC1CCCC1)c1cccnc1` (stereo not given): 0%; `Cc1cc(C)n(C(C)n2nc(C)cc2C)n1`: 6%.
Next, `Cc1csc(NC(=O)c2cccc(S(=O)(=O)N3CCCCC3)c2)n1`: 0%.
In the case of `CC(=O)c1c(C)[nH]c(C(=O)OCc2nnc(-c3ccccc3)o2)c1C` it was 0%; in that of `COc1ccccc1N1CCN(C(=O)c2c(-c3c(Cl)cccc3Cl)noc2C)CC1`, 0%.
For the compound `O=C(C1CC1)N1CCc2cc(Br)cc(S(=O)(=O)N3CCOCC3)c21`, the inhibition was 3%.
In the case of `O=C(NCc1cccnc1)C1c2ccccc2C(=O)N1Cc1ccco1` (stereo not given) it was 1%.
On to `CCOc1cc(CN2CCN(C(=O)c3ccco3)CC2)ccc1OC`, for which the inhibition was 9%.
Take `COC(=O)c1cccc(S(=O)(=O)N2CCN(c3nc4ccccc4s3)CC2)c1`: the inhibition is 2%.
In the case of `CCOC(=O)N1CCN(C(=O)CSc2nnc(-c3cccc(Cl)c3)o2)CC1` it was 0%.
In the case of `COc1cc(OC)c(OC)cc1CN(C)CCc1ccccn1` it was 3%; in that of `CCCCCC(=O)O[C@]1(C(C)=O)CC[C@H]2[C@@H]3CCC4=CC(=O)CC[C@]4(C)[C@H]3CC[C@@]21C`, 0%; in that of `COc1ccccc1NC(=O)N1CCN(c2cccc(C(F)(F)F)c2)CC1`, 4%.
Next, `CO/C([O-])=N/c1c[n+](-c2ccc(C)cc2)no1`: 0%; `CC(C)(C)NC(=O)CN(C(=O)C1CSC(=O)C1)c1ccc2c(c1)OCCO2` (stereo not given): 0%.
For the compound `CCOC(=O)c1cnn(-c2cc(C)c3cc(C)cc(C)c3n2)c1N`, the inhibition was 0%.
On to `Cc1cc(C)cc(NS(=O)(=O)c2ccc3[nH]cc(C(=O)NCc4ccco4)c(=O)c3c2)c1`, for which the inhibition was 0%.
In the case of `O=C(CN1C(=O)NC2(CCCCCC2)C1=O)N1CCC(Cc2ccccc2)CC1` it was 2%; in that of `O=C(NCC(c1cccnc1)N1CCOCC1)c1cccs1` (stereo not given), 0%.
Next, `CCNC(=O)N(C)c1nncnc1C(=O)NC`: 0%; `CCC1(C)Cc2c(C#N)c(N)n(N)c(=S)c2CO1` (stereo not given): 0%.
Turning to `O=C(Cn1ncc2c1-c1ccccc1OC2)N1CCc2ccccc21`, the inhibition is 0%.
Next, `Cc1cc2ncn(N)c2cc1C`: 9%.
Next, `CSc1c(CC(=O)NCCO)n(C)c2ccccc12`: 0%; `Cc1cc(NC(=O)c2cnn3c(C(F)F)cc(C4CC4)nc23)no1`: 0%.
As for `Cc1nc2sc(C(c3cccc(F)c3)N3CCCCC3)c(O)n2n1` (stereo not given), the inhibition is 0%.
`CCCCn1nc(C(=O)N2CCc3ccccc32)c2ccccc2c1=O`: the inhibition was 6%.
Next, `O=C(CN1CCN(Cc2ccc(F)cc2Cl)C1=O)NCCCN1CCOCC1`: 0%; `CCC(C)(C(=O)NC1CCCC1)N(Cc1cccs1)C(=O)Cc1cccs1` (stereo not given): 0%; `CCOc1ccccc1N1CCN(c2nc(N)c(C#N)c(CC#N)c2C#N)CC1`: 0%.
Next, `Cc1nc2sc(C(c3ccco3)N3CCN(c4ccccc4F)CC3)c(O)n2n1` (stereo not given): 0%.
In the case of `O=C1CC(N2CCN(c3ccc(Cl)c(Cl)c3)CC2)C(=O)N1` (stereo not given) it was 0%; in that of `CCN(CC)CCCNS(=O)(=O)c1ccc(OC)cc1`, 3%.
For the compound `CC1=C(C(=O)Nc2ccccc2)C(c2ccco2)C(C#N)=C(SCC(=O)Nc2cccc(C)c2C)N1` (stereo not given), the inhibition was 1%.
Next, `CCOC(=O)N1CCN(c2c(N3CCc4ccccc4C3)c(=O)c2=O)CC1`: 0%; `Nc1ncnc(Nc2ccccc2C(F)(F)F)n1`: 0%; `COc1ccccc1N1CCN(c2cc(=O)n(Cc3ccc(F)cc3)c(=O)[nH]2)CC1`: 0%.
On to `CC(OC(=O)C1CC=CCC1C(N)=O)C(Cl)=C(Cl)Cl` (stereo not given), for which the inhibition is 0%.
Next, `O=C1CCCC2=C1C(c1ccsc1)CC(=O)N2c1ccccc1` (stereo not given): 0%.
Next, `COc1ccc(CC(=O)Nc2c3c(nn2-c2cccc(Cl)c2)CS(=O)C3)cc1` (stereo not given): 7%.
In the case of `CN(CC(=O)Nc1cccnc1)S(=O)(=O)c1cc(Cl)ccc1Cl` it was 0%.
Take `C[C@]12C[C@H](O)[C@H]3[C@@H](CCC4=CC(=O)CC[C@@]43C)[C@@H]1CC[C@@H]2C(=O)CO`: the inhibition was 0%.
